ELG1 genotoxic – qHTS screen for small molecules that induce genotoxicity in human embryonic kidney (HEK293T) cells expressing luciferase-tagged ELG1. HEK293T ELG1-luciferase reporter, luminescence, 16 h. Potency, µM (highest dose often 46 µM), most hits filed as activators. 330,000 tested, 1.3% active. AID 504466, 2011; also: nearly all actives have a fitted effect of over 60% in size
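Luminescence read-out: rising ELG1-luciferase signal, reflecting elevated ELG1 protein under genetic stress, flags genotoxic compounds. Cells were treated for 16 hr at 37 °C before ONE-Glo detection.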
Rab9 prom act – qHTS Assay for Rab9 Promoter Activators | Potency, µM (highest dose often 9.22 µM), actives largely listed as activators | 320,000 tested, 2.8% active | Huh7 Rab9 promoter-luciferase reporter, luminescence, 24 h | AID 485297, 2010; also: nearly all actives have a fitted effect of over 60% in size
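Using Huh7 cells stably transfected with Rab9 promoter–luciferase, compounds were incubated 24 h at 37 °C, 5% CO2; luciferase luminescence was read 10 min after reagent addition.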
FLuc modulator – qHTS profiling assay for firefly luciferase inhibitor/activator using purifed enzyme and Km concentrations of substrates (counterscreen for miR-21 project); purified FLuc, Km substrates, luminescence inhibition; Potency, µM (titrated, usually from 57.5 µM), usual class: inhibitors; 360,000 tested, 6.9% active; AID 588342, 2011; also: nearly all actives have a fitted effect of over 55% in size
Target sequence (P08659 whole entry, looked up): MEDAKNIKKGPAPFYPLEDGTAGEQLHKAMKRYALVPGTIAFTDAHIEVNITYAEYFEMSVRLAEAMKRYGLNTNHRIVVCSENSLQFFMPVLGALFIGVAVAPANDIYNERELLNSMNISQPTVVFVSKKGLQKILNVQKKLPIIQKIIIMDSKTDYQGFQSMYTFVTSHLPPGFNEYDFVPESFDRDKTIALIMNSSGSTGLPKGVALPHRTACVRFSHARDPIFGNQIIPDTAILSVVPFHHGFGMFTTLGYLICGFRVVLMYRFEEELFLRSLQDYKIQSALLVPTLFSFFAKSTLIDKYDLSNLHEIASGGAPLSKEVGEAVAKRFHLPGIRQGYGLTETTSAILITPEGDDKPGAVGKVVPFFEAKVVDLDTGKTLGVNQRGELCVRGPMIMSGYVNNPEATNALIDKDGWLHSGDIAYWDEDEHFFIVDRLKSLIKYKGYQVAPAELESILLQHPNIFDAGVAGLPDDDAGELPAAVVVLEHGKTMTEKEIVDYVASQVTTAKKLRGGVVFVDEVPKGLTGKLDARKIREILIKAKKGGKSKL
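Purified P. pyralis luciferase, 10 nM final, with Km-level 10 uM D-luciferin and 10 uM ATP in 50 mM Tris acetate pH 7.5, 10 mM Mg acetate, 0.01% Tween-20, 0.05% BSA; 6-point qHTS titration about 60 µM downward; luminescence read.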
NPC1 prom act – qHTS Assay for NPC1 Promoter Activators. 320,000 tested, 2.4% active. Huh7 NPC1 promoter luciferase reporter, 24 h. Potency, µM (highest dose often 9.22 µM), actives largely listed as activators; also: nearly all actives have a fitted effect of over 60% in size
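Luminescence read-out of NPC1 promoter-driven luciferase in stably transfected Huh7 cells; compounds delivered in DMSO and left 24 h at 37C, 5% CO2, qHTS titration format.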
SMN2 splice up – qHTS Assay for Enhancers of SMN2 Splice Variant Expression | 210,000 tested, 2.8% active | HEK293 SMN2-luciferase splicing reporter, luminescence, 30-36 h | Potency, µM (highest dose often 46.1 µM), usual class: activators; also: nearly all actives have a fitted effect of over 55% in size
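HEK293 cells carry an SMN2 minigene-luciferase reporter in which exon 7 inclusion puts luciferase in frame. Cells were seeded at 2000 cells/well, attached for 10-12 hours, then exposed to compounds for 30-36 hours at 37C before ONE-Glo luminescence.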
ELG1 DNA repair – qHTS screen for small molecules that inhibit ELG1-dependent DNA repair in human embryonic kidney (HEK293T) cells expressing luciferase-tagged ELG1. HEK293T ELG1-luciferase reporter, luminescence, 16 h; DNA damage induced by 5-fluorouridine. Potency, µM (doses to about 46.1 µM), actives largely listed as inhibitors. 330,000 tested, 2.3% active. AID 504467, 2011; also: nearly all actives have a fitted effect of over 55% in size
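HEK293T cells expressing luciferase-tagged ELG1 (2,000/well) received 5-Fluorouridine plus compound or DMSO for 16 hr at 37 °C. Luciferase was read by ONE-Glo luminescence after 30 min at room temperature.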
Hits are given with their value; . = inactive; ? = inconclusive; / = not tested or not shown; [ ] = dose if it differs, or a comment. This is a sample that favours compounds with a hit; in the whole collection about 9.3% have one here. Calls follow the shape of the dose curve; as a rule, active = well fitted curve in the direction sought with a large enough effect; inconclusive = small, poorly fitted or top-dose-only effect, or another doubt; inactive = no such curve, though single readings can be large; an effect the other way counts as inactive or inconclusive.

SMILES	ELG1 genotoxic	Rab9 prom act	FLuc modulator	NPC1 prom act	SMN2 splice up	ELG1 DNA repair
Cc1csc2c(N3CCN(C(=O)Nc4ccc(Cl)c(Cl)c4)CC3)ncnc12	.	.	?	.	/	18.3µM
O=C(N/N=C/c1ccc(N2CCOCC2)cc1)c1ccccn1	?	2.2µM	6.7µM	2.5µM	/	?
CC(C)CCNC(=O)NC(=O)COC(=O)/C=C/c1cnc2ccccc2n1	.	.	.	.	.	?
Cc1cc(C)c(C#N)c(SCC(=O)Nc2ccccc2C(N)=O)n1	?	1.3µM	12µM	2µM	13µM	?
C/C(=N\Nc1cc(N2CCOCC2)ncn1)c1ccccc1	?	2.5µM	5.4µM	2.5µM	/	?
Cc1c(C(=O)NCCc2ccc(Cl)cc2)sc2nc3n(c(=O)c12)CCCC3	/	/	.	/	/	/
Cc1ccc(/C=C2\SC(=O)N(CCNC(=O)C3CSC4(C)CCC(=O)N34)C2=O)cc1 (configuration not stated)	.	.	19µM	.	/	.
COc1cccc(-c2ccc(SCC(=O)NC3CCCC3)nn2)c1	.	.	.	.	/	.
O=C(CCCN1C(=O)/C(=C\c2ccccc2)SC1=S)N1CCOCC1	.	/	/	/	/	18µM
CNc1ccc(S(=O)(=O)NC)cc1[N+](=O)[O-]	.	.	.	.	.	.
Cc1cc(N2CCN(C)CC2)nc2ccc(NC(=O)CCC(=O)N3CCN(c4ccc([N+](=O)[O-])cc4)CC3)cc12	.	.	.	.	/	?
Cc1cc(C)c(S(=O)(=O)Nc2ccc3oc4c(c3c2)C(=O)CC(C)(C)C4)cc1C	/	/	.	/	.	/
CCN(C[C@H]1N[C@@](CC)(C(=O)OC)[C@H]2C(=O)N(Cc3ccccc3)C(=O)[C@@H]12)C(=O)c1ccc(C)cc1	.	/	/	/	/	8.2µM
CCc1nc2c(cnn2-c2ccc(F)cc2)c(=O)n1-c1ccc(N2CCC(C)CC2)cc1	.	.	.	.	.	16µM
Cc1cc(/C=C2/NC(=O)NC2=O)c(C)n1-c1ccc(C#N)cc1	.	.	.	.	.	.
Nc1cc2ccncc2c2ccccc12	.	.	.	.	/	1.8µM
Cc1ccc(-c2cc(C(=O)NCc3ccco3)no2)cc1	?	2.2µM	?	2.8µM	?	?
COc1ccccc1C(=O)Nc1nnc(C)s1	13µM	?	17µM	?	.	?
Cc1cc(C(=O)OCC(=O)NC(C)c2ccccc2)c(C)o1 (configuration not stated)	.	.	.	.	.	.
C=C(C)CN(CC)c1ccc(N2C(=O)CCCC2=O)cc1[N+](=O)[O-]	.	.	.	.	/	.
Cc1c(NC(=O)C(C)c2ccc(CC(C)C)cc2)c(=O)n(-c2ccccc2)n1C (configuration not stated)	.	.	.	.	.	.
O=C(/C=C/c1ccc(F)cc1)Nc1ccc(S(=O)(=O)Nc2ncccn2)cc1	.	.	17µM	.	/	?
CC(=O)Nc1nc(-c2ccc3c(c2)CCO3)cs1	.	?	12µM	?	?	?
CCOC(=O)c1sc2nc(NC(=O)C(C)(C)C)sc2c1C	2.6µM	1.3µM	2.7µM	0.89µM	?	?
COC(=O)CC1C(C)(C)C(OC(C)=O)C2[C@H](OC(C)=O)[C@]34O[C@]2(O)[C@]1(C)C3CC[C@]1(C)C4=CC(=O)OC1c1ccoc1 (some centres not stated)	/	/	/	/	.	/
SMILES	ELG1 genotoxic	Rab9 prom act	FLuc modulator	NPC1 prom act	SMN2 splice up	ELG1 DNA repair
COc1cccc(/C=N/N2CCN(c3ccccc3OC)CC2)c1	16µM	3.2µM	12µM	?	13µM	?
Cc1cccc(/C=C(\C(=O)C(=O)O)c2ccc3ccccc3n2)c1	14.6µM	2.24µM	?	2.24µM	22.4µM	?
O=c1[nH]c2ccccc2n2c(C(F)(F)F)nnc12	.	.[1.84 µM]	.	.	/	.
CCOc1ccc(CCNc2nc3ccccc3n3cnnc23)cc1OCC	.	.	.	.	/	20.6µM
COc1ccc(C2C(C#N)=C(N)N(c3sc4c(c3C#N)CCCC4)C3=C2C(=O)CC(C)(C)C3)cc1 (configuration not stated)	.	.	.	.	.	.
COc1ccc2oc(C(=O)OCC(=O)NC3CCCC3)c(C)c2c1	.	.	.	.	/	.
CCOC(=O)c1sc(NC(=O)CSc2nccn2C)nc1C	21µM	?	?	?	/	?
COc1cc(OC)cc(C(=O)Nc2cccc(-c3ccc(N4CCOCC4)nn3)c2)c1	?	?	1.5µM	?	/	.
COc1cc(/C=N/NC(=O)c2cccs2)ccc1O	21µM	?	11µM	.	/	?
O=C(Nc1ccon1)c1cnc2sccn2c1=O	.	.	.	.	/	?
O=C(c1ccc2c(c1)[nH]c(=S)n1c3ccccc3nc21)N1CCN(c2cccc(Cl)c2)CC1	.	.	.	.	.	.
CN1CCC(=NOc2ccc([N+](=O)[O-])cc2)CC1	?	1.6µM	?	1.8µM	/	?
CC(=O)N1CCC(=NNc2nc3ccccc3[nH]2)CC1	.	.	?	.	?	?
O=C(Nc1ccc2c(c1)CCC2)c1ccc(F)cc1	1.6µM	0.45µM	1.1µM	0.71µM	2.2µM	?
COc1ccc2cc3cc(C(=O)N4CCN(Cc5ccc6c(c5)OCO6)CC4)oc3nc2c1	.	.	.	.	.	23.1µM
COc1cc(/C=N/NC2=NCCCCC2)ccc1O	.	.	.	.	/	.
COc1ccccc1C(=O)OCc1ccc2sc(C)nc2c1	.	.	17µM	.	.	.
Cn1nnc2cc(C(=O)Nc3cccnc3)ccc21	.	.	.	.	.	.
Cc1c(NC(=O)CSc2n[nH]c(=O)n2-c2ccccc2)c(=O)n(-c2ccccc2)n1C	.	.	.	.	/	.
Cc1ccc(Nc2nnc(SCC(=O)c3ccc(O)cc3O)s2)cc1	.	.	10.7µM	.	/	.
CCc1ccc2c(c1)c1nnc(NN)nc1n2C	.	.	.	.	/	.
Cc1cccc(NC(=O)c2ccc(N3C(=O)C4C5C=CC(C6CC56)C4C3=O)cc2)c1 (configuration not stated)	.	.	?	.	/	8.2µM
CCOc1ccc(NC(=O)c2cnc3ccccn3c2=O)cc1	/	/	?	/	.	/
CCN(CC)c1ccc(/C=N/N2CCOCC2)c(O)c1	?	3.5µM	13µM	?	8.9µM	?

Screening results as filed in PubChem.
